High-throughput results (PubChem BioAssay)
This is a sample that favours compounds with a hit; in the whole collection about 19% have one here.
TDP1 cell noCPT: qHTS for Inhibitors of human tyrosyl-DNA phosphodiesterase 1 (TDP1): qHTS in cells in absence of CPT | DT40 Tdp1-/- hTDP1 cells, no CPT, ATP luminescence, 48 h | 420,000 tested, 15% active | Potency, µM (highest dose often 46.2 µM), for inactives: at the highest dose activity change, negative = growth inhibition, most hits filed as inhibitors; also: potency is read from the fitted curve at half-maximal effect; % is scaled to controls: 0 for no effect and ±100 for the full control effect; nearly all actives have a fitted effect of over 55% in size
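Readout: luminescence from CellTiter-Glo after 30 min in the dark at RT. Cells: DT40 Tdp1-/- with stable hTDP1, 400/well. Exposure: compounds alone, ≥48 hr, 37 °C.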
SW480 rerep: DNA re-replication induction in SW480 cells; Potency, µM (top dose mostly 46.1 µM), without a hit: at the top dose re-replication activation, most hits filed as activators; AID 624297; SW480 DNA re-replication, Hoechst DNA content imaging, 48 h; 340,000 tested, 1.8% active; also: potency is read from the fitted curve at half-maximal effect; % of control where 0% means no effect; nearly all actives have a fitted effect of over 55% in size
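SW480 cells exposed to compounds for 48 hr at 37 C, 5% CO2, then Hoechst-stained 40 min. Nuclear DNA content imaged by fluorescence scanning (405 nm excitation, 500-530 nm emission); re-replication scored as increased high-intensity nuclei.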
MCF10A rereplic: induces DNA re-replication in MCF 10a normal breast cells | MCF 10A DNA re-replication, Hoechst nuclear intensity, 48 h | Potency, µM (titrated, usually from 46.1 µM), without a hit: at the highest dose activity, positive = re-replication, hits mostly activators | 350,000 tested, 2.9% active; also: potency is read from the fitted curve at half-maximal effect; % of control where 0% means no effect; nearly all actives have a fitted effect of over 50% in size
IL-1B inflam inh: blocks inflammasome-driven IL-1 beta release; THP-1 LPS/ATP IL-1B secretion, AlphaLISA, 16 h; hits give low values; activity change, % at 57.5 µM; 360,000 tested, 4.7% active; AID 743279; in the data active = activity change below about -50%; inconclusive = mostly about -30% to -49%; also: % is scaled to controls: 0 for no effect and ±100 for the full control effect
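THP-1 cells pretreated 1 hr with compounds (up to 57.5 uM final), then stimulated with LPS (250 ng/mL final) plus ATP (1.25 mM final); secreted IL-1B measured by AlphaLISA after 16 hr, decreased signal indicating inhibition.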
DT40 TDP1 CPT: growth inhibition of DT40 Tdp1-/-;hTDP1 cells with camptothecin (screen for TDP1 inhibitors); chicken DT40 Tdp1-/-;hTDP1 cells + 20 nM CPT, ATP luminescence, 48 h; Potency, µM (series often up to 46.2 µM), without a hit: at the top dose activity change, negative = growth inhibition, hits mostly inhibitors; 420,000 tested, 12% active; also: potency is read from the fitted curve at half-maximal effect; % is scaled to controls: 0 for no effect and ±100 for the full control effect; nearly all actives have a fitted effect of over 55% in size
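Cell growth measured by CellTiter-Glo luminescence after a minimum 48 h, 37 C compound exposure with 20 nM CPT in Tdp1-knockout DT40 cells stably expressing hTDP1, seeded 400/well; qHTS titration format.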
Chronic BCR inh: inhibitors of chronic active B-cell receptor signaling. Potency, µM (titrated, usually from 46.1 µM), for the others: at the top dose activity change, negative = inhibition, actives largely listed as inhibitors. ABC-DLBCL IkBa-CBG/CBR reporter, luminescence ratio, 4 h. 340,000 tested, 0.05% active; active = well fitted inhibition curve with a large enough effect in the signal ratio, with a control signal flat, not every such curve was filed as active; inconclusive = small, poorly fitted or top-dose-only effect, or effect the other way, or a change in a side signal; the % refers to the signal ratio;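 also: potency is read from the fitted curve at half-maximal effect; plate controls were basal doxycycline-induced cells for no effect and cells given 10 µM MG132 for full effect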
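Concentration-response series (up to 46 uM) were applied to TMD8 dual-reporter cells for 4 h at 37C with doxycycline. Green/red ratio, after filter-overlap correction, defined %Activity; red signal alone was normalised to basal cells and zero luminescence.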
Active calls of the source: *; ? = inconclusive; nt = no result shown. Unless noted, calls follow the shape of the dose curve; as a rule, active = well fitted curve in the direction sought with a large enough effect; inconclusive = small, poorly fitted or top-dose-only effect, or another doubt; inactive = no such curve, though single readings can be large; an effect the other way counts as inactive or inconclusive.

SMILES	TDP1 cell noCPT	SW480 rerep	MCF10A rereplic	IL-1B inflam inh	DT40 TDP1 CPT	Chronic BCR inh
Cc1ccc(NC(=O)c2ccc(NCCN)c([N+](=O)[O-])c2)cc1	?	?	5.2%	-8.8	?	?
C[C@]12c3[nH]c4ccccc4c3CCN1C(=O)C(CC(=O)NCC13CC4CC(CC(C4)C1)C3)C[C@@H]2C(=O)N1CCCCC1 (some centres not stated)	25.9µM*	17.1%	8.6%	-63.6*	20.6µM*	1.9%
Cc1cnc(=O)[nH]c1SCc1cccc([N+](=O)[O-])c1	3.4%	-13.5%	-4.6%	-6.4	4.2%	?
O=C1c2[nH]nc(-c3ccccc3O)c2C(c2cccc(Br)c2)N1Cc1ccncc1 (configuration not stated)	1.16µM*	nt	nt	nt	2.91µM*	nt
Cc1cc(Nc2cccc(C(F)(F)F)c2)nc2ccc(NC(=O)c3cccnc3)cc12	2.31µM*	nt	nt	nt	4.11µM*	nt
COc1ccc(C)cc1S(=O)(=O)NCC(c1cccs1)S(=O)(=O)c1ccc(C)cc1 (configuration not stated)	?	nt	nt	nt	23.1µM*	-22.1%
O=C1OC/C(=C(/O)c2ccc(Cl)cc2)C1=O	-22.5%	-5.0%	0.1%	10.6	13.6%	0.9%
O=C(CCl)N(C1CCCC1)C1CCS(=O)(=O)C1 (configuration not stated)	14.6µM*	20.6µM*	?	?	18.4µM*	?
CCC1CN(C(=O)NCc2ccc(C)cc2)c2cc(Cl)ccc2O1 (configuration not stated)	23.1µM*	4.6%	6.1%	-25.9	20.6µM*	-3.0%
Cc1ccc(S(=O)(=O)C(CNC(=O)C(=O)NCCc2ccccc2)c2cccs2)cc1 (configuration not stated)	14.6µM*	nt	nt	nt	16.4µM*	3.1%
CN(Cc1ccccc1)C(=O)C1CCN(S(=O)(=O)c2ccc(-n3cnnn3)cc2)CC1	-9.6%	-3.1%	-4.7%	-22.9	4.5%	?
COc1cccc(Nc2nc(-c3cccnc3)cs2)c1	?	-27.5%	?	-15.4	?	?
CC(=O)Oc1ccccc1C(=O)OCCN=C1NS(=O)(=O)c2ccccc21	?	3.2%	4.2%	5.9	-4.1%	-4.3%
CC(=O)N1CC(C)Sc2ccc(S(=O)(=O)NC3CCCCC3C)cc21 (configuration not stated)	-14.4%	13.6%	-1.5%	15.7	?	-1.2%
C=CCn1c(CNC(=O)c2ccccc2F)nnc1SCC(=O)NC(C)c1ccccc1 (configuration not stated)	-0.9%	-1.8%	-10.4%	-13.9	0.0%	-7.5%
O=C1C(Cc2ccccc2)Nc2ncnc(N3CCc4ccccc4C3)c2N1Cc1ccccc1 (configuration not stated)	16.4µM*	-8.9%	12.6%	5.0	?	-1.1%
CC(=O)c1cccc(NC(=O)C(=O)c2cn(CC(=O)N3CCCCC3)c3ccccc23)c1	23.1µM*	-1.0%	-0.3%	-13.2	25.9µM*	?
Cc1nc2ccccn2c1C(=O)NC1CCCCC1	-17.6%	-28.7%	-4.6%	7.7	6.3%	1.4%
COc1cccc(CNC(=O)CCc2c(C)nn(-c3ccc(N4CCOCC4)nn3)c2C)c1	-19.2%	nt	nt	nt	-22.6%	nt
CCOC(=O)c1c(-c2cccc([N+](=O)[O-])c2)csc1NC(=O)C1CC1	20.6µM*	19.6%	?	?	18.4µM*	1.5%
COC(=O)Cc1c(C)nc2nc(NCc3ccc(Cl)cc3)[nH]n2c1=O	-17.6%	-13.4%	5.7%	22.2	-16.5%	?
O=CNc1cc(-c2cccc(O)c2)cn2c(-c3ccc(F)cc3)cnc12	20.6µM*	nt	nt	-5.9	18.4µM*	nt
Cc1cccc(-n2c3c(cc(-c4nc(-c5ccc(Cl)cc5)cs4)c2=O)C(=O)CC(C)(C)C3)c1	-2.2%	nt	nt	nt	0.0%	nt
COc1ccc(NC(=O)CCc2nc(-c3ccc(C)cc3)no2)cc1Cl	16.4µM*	-3.5%	19.5%	3.5	16.4µM*	2.0%
CC(=O)c1ccc(Nc2nc(C(N)CC(C)C)cs2)cc1 (configuration not stated)	16.4µM*	nt	nt	-16.8	?	nt
SMILES	TDP1 cell noCPT	SW480 rerep	MCF10A rereplic	IL-1B inflam inh	DT40 TDP1 CPT	Chronic BCR inh
CN1CCN(C(=O)C(=O)Nc2c3c(nn2-c2ccc(Cl)cc2)CSC3)CC1	1.2%	nt	nt	nt	0.1%	8.0%
Cc1ccccc1-c1cc2nc(NCc3ccccc3F)n(C)c(=O)c2s1	6.51µM*	nt	nt	?	7.31µM*	nt
O=S(=O)(Nc1c(F)cccc1F)c1ccc(Cl)nc1	-1.7%	0.92µM*	-16.9%	26.7	5.6%	-8.4%
CN(C)S(=O)(=O)c1ccc(NC(=O)c2ccc([N+](=O)[O-])cc2)cc1	?	?	-2.7%	-18.0	-0.2%	1.2%
CC(C)(C)OC(=O)N1CCC(c2c(C(=O)NCc3cccc(Cl)c3)cnn2-c2ccc(F)cc2)CC1	13µM*	nt	nt	nt	?	nt
O=C(Nc1ccc2c(c1)OCO2)c1cc2ncc(Br)cn2n1	20.6µM*	2.0%	-0.9%	-6.8	?	-1.0%
Cc1cc(C(=O)CSc2nnnn2-c2ccc(O)cc2)c(C)n1C	16.4µM*	-8.1%	-4.6%	3.0	?	-7.8%
COc1ccc([C@H]2C[C@H](O)[C@@H](n3cc(COC(=O)c4ccccc4)nn3)CN2CC2CCCCC2)cc1	23.1µM*	nt	nt	-8.8	23.1µM*	nt
Cc1ccccc1-c1cc2nc(Oc3ccc4c(c3)OCO4)n(C)c(=O)c2s1	?	nt	nt	?	11.6µM*	nt
CCC(C)NC(=O)C1=CC(c2ccc3c(c2)OCO3)=NS(=O)(=O)N1C (configuration not stated)	-13.2%	nt	nt	nt	7.9%	nt
O=C(N=Nc1c(O)[nH]c2ccc(F)cc12)c1ccc(NS(=O)(=O)c2cccs2)cc1	9.5%	-44.5%	-3.2%	13.2	33.1%	-13.6%
COC(=O)c1c(NC(=O)COc2ccc(OC)cc2)sc2c1CCC(C)C2 (configuration not stated)	7.31µM*	nt	nt	nt	?	nt
CCOc1cc(CNC2CCCC2)cc(Cl)c1OCc1ccccc1	?	?	?	-23.6	?	?
CSCCOC(=O)C1=C(C)Nc2ccc(C)cc2S1	16.4µM*	11.0%	-1.7%	?	20.6µM*	?
COc1ccc(-n2c(=O)c3ccccc3n(Cc3ccc(F)cc3Cl)c2=O)cc1OC	-1.3%	nt	nt	nt	-4.8%	nt
CCOC(=O)c1c(-c2ccc(-c3ccccc3)cc2)csc1NC(=O)c1cccc(N2C(=O)CCC2=O)c1	6.51µM*	-3.9%	14.7%	2.3	8.2µM*	-4.3%
Cc1cc(C)c(NC(=O)CSc2ccc(-c3ccccn3)nn2)c(C)c1	23.1µM*	9.0%	11.2%	24.0	23.1µM*	0.0%
CCC1=NN2C(=N)/C(=C\c3cccn3-c3c(C)cccc3C)C(=O)N=C2S1	3.66µM*	-6.3%	?	6.0	?	6.1%
CN(C1=C(N2CCCCC2)C(=O)c2ccccc2C1=O)c1ccccc1	20.6µM*	12.1%	?	-82.3*	14.6µM*	26.8%
Cc1cccc(/C=N/NC(=O)c2cc(C)nc3ccccc23)n1	?	-5.2%	0.0%	-10.3	?	?
CCCCn1c(O)c(N=NC(=O)c2ccncc2)c2cc(Br)ccc21	?	-51.5%	24.2%	16.2	?	?
Cc1cc(C)cc(NC(=O)C(=O)NCC(c2cccnc2)N2CCN(c3ccccc3)CC2)c1 (configuration not stated)	16.4µM*	nt	nt	nt	20.6µM*	nt
COc1cc(NC(=O)c2ccc3c(Cl)c4c(nc3c2)CCC4)cc(OC)c1OC	-16.1%	nt	nt	nt	0.3%	nt
CCCCN(C(=O)c1cc(-c2ccc(F)cc2)nc2ccccc12)c1c(N)n(CCCC)c(=O)[nH]c1=O	?	?	10.5%	-69.7*	?	4.1%
